# Laboratory results from the supplement of paper PMC11624193, “Coupling cellular drug-target engagement to downstream pharmacology with CeTEAM” (Nature Communications, 2024).
# Target: PARP1 L713F-nLuc biosensor (HCT116) (UniProt P09874)
# Experiment: PARP1 L713F-nLuc/akaLuc ratio relative to DMSO control (biosensor stabilization) (fold change); higher = more PARP1 biosensor stabilization (target engagement / stabilizer), active = hit call of the paper
# Settings: stock concentration (mM; final µM = stock mM x 1): 2; 24 h;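 active = log2 fold change beyond 2 SD from the library mean after excluding viability outliers; inactive = within 2 SD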
# Chain of PARP1 L713F-nLuc biosensor (HCT116) (P09874 whole entry L713F, looked up): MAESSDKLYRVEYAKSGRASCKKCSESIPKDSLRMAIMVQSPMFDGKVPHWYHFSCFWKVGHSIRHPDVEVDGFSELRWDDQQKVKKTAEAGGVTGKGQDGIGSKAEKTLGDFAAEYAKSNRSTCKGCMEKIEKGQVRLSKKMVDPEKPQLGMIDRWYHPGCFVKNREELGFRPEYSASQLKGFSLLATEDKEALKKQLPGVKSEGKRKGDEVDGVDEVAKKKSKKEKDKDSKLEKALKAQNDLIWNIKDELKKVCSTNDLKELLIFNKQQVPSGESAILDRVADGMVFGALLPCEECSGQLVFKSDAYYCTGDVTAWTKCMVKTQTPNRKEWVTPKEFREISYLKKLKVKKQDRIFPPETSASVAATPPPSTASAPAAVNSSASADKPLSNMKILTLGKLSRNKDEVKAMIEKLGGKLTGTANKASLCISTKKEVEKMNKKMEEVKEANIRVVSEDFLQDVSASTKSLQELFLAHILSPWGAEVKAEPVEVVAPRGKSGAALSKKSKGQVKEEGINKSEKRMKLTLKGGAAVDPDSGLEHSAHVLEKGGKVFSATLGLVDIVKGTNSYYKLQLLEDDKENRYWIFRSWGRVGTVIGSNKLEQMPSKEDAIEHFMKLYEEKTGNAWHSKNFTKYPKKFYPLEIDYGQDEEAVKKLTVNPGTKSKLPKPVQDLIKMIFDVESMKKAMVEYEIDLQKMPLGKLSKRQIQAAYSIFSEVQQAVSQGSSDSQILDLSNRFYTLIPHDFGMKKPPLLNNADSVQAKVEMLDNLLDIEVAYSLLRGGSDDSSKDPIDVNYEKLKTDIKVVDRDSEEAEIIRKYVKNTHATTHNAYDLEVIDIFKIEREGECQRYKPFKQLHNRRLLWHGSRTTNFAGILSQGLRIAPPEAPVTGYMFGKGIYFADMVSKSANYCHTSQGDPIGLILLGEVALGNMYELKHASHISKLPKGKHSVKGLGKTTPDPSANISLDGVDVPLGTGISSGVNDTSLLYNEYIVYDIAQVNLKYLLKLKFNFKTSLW
smiles,measurement,value
CC(=O)c1c(O)c(C)c(O)c(Cc2c(O)c3c(c(C(=O)/C=C/c4ccccc4)c2O)OC(C)(C)C=C3)c1O [Rottlerin],PARP1 L713F-nLuc/akaLuc ratio,0.628 (inactive)
